Measurements: PubChem BioAssay (Tox21)
Inconclusive results are not listed. Active and inactive are the calls of the source. Calls follow the shape of the dose curve; as a rule, active = well fitted activation curve with a large enough effect in the signal ratio in the repeat runs (not every such curve was filed as active); inconclusive = weak or mixed curves; inactive = flat fitted curve, though single readings scatter; the % refers to the signal ratio.

Test: qHTS assay to identify small molecule agonists of the hypoxia (HIF-1) signaling pathway (AID 1224846)
Details: HRE-bla ME-180 cells, beta-lactamase ratio, 17 h; series mostly up to 76.8 µM; activation: at the top concentration
From the text: U.S. Tox21 Program National Center for Advancing Translational Sciences [NCATS] NIH Chemical Genomics Center [NCGC] U.S. Environmental Protection Agency [EPA] National Institutes of Environmental Health Sciences [NIEHS] National Toxicology Program [NTP] U.S. Food and Drug Administration [FDA] Tox21 Assay Overview: Hypoxia-inducible factor-1 (HIF-1) is the major hypoxia-regulated transcription factor that controls cellular responses to low oxygen concentration. HIF-1 is composed of two subunits: hypoxia responsive HIF-1-alpha and constitutively expressed HIF-1-beta, which is also known as aryl hydrocarbon receptor nuclear translocator. During hypoxic conditions, HIF-1-alpha heterodimerizes with HIF-1-beta and translocates into the nucleus where the HIF-1 complex binds to the hypoxia-response element (HRE) and activates expression of target genes such as VEGF (vascular endothelial growth factor). The HIF-1 pathway is essential to normal growth and development, and is involved in the pathophysiology of cancer, inflammation, and ischemia. Using a beta-lactamase reporter-gene under control of the hypoxia response element, a cell-based assay [CellSensor(TM) HRE-bla ME-180 from Life Technologies, Carlsbad, CA] was used to measure hypoxia-induced signaling. Tox21 10K library compounds were measured for their ability to induce the reporter gene activity.
Tox21 Assay Protocol Summary: HRE-bla ME-180 cells were dispensed at 2,000 cells per well in 6 uL of assay medium containing 0.5% dialyzed FBS into black wall/clear-bottom 1536-well plates using a Multidrop Combi (Thermo Scientific, Waltham, MA) dispenser. After the assay plates were incubated at 37C and 5% CO2 for 5 hrs, 23 nL of compounds dissolved in DMSO, positive controls or DMSO only was transferred to each well of the assay plate using a Pintool station (Kalypsys, San Diego, CA). The assay plates were incubated at 37C and 5% CO2 for 17 hrs. One uL of LiveBLAzerTM B/G FRET substrate (CCF4-AM) (Life Technologies) was added to each well using a Flying Reagent Dispenser (Aurora Discovery, San Diego, CA).
% is scaled to controls: 0 for no effect and ±100 for the full control effect.

SMILES | activation | Potency
c1ccc2cc3c(ccc4ccccc43)cc2c1 | 4.91% (inactive) | –
O=C(O)c1cn(-c2ccc(F)cc2)c2cc(N3CCNCC3)c(F)cc2c1=O | – | inactive
CC[C@@H](N)CO | -0.486% (inactive) | –
O=C(O)Cn1cnnn1 | -1.14% [at 35.5 µM] (inactive) | –
COc1ccc(COC(C)=O)cc1 | – | inactive
CO[Si](OC)(OC)c1ccccc1 | 0.0226% (inactive) | –
CCCCN(CCO)CCCC | 0.0564% (inactive) | –
CC(C)(C)NCC(O)COc1ccccc1OCC1CCCO1 (stereo not given) | 0.366% [at 35.5 µM] (inactive) | –
O=c1n(CC2CO2)c(=O)n(CC2CO2)c(=O)n1CC1CO1 (stereo not given) | -2.05% (inactive) | –
CC(C)(C)c1ccccc1 | -0.494% (inactive) | –
O=C(OCc1ccccc1)c1ccc(O)cc1 | – | inactive
CCC(=O)/C=C/C1C(C)=CCCC1(C)C (stereo not given) | – | inactive
CCC(CO)(CO)COCC(CC)(CO)CO | 0.102% (inactive) | –
C=CC(=O)OCCCCCCCC | 0.309% (inactive) | –
CC(=O)OCCOCCOCCOC(C)=O | – | inactive
CN1C(=O)c2ccc([N+](=O)[O-])cc2C1=O | -0.141% (inactive) | –
C=C(C)C(=O)O | – | inactive
O | – | inactive
CC(C)(C)NC(=O)[C@@H]1CN(Cc2cccnc2)CCN1C[C@@H](O)C[C@@H](Cc1ccccc1)C(=O)N[C@H]1c2ccccc2C[C@H]1O | – | inactive
CC[C@]1(O)C[C@@H]2CN(CCc3c([nH]c4ccccc34)[C@@](C(=O)OC)(c3cc4c(cc3OC)N(C)[C@H]3[C@@](O)(C(=O)OC)[C@H](OC(C)=O)[C@]5(CC)C=CCN6CC[C@]43[C@@H]65)C2)C1 | – | inactive

SMILES | activation | Potency
CC1=C(C=O)C(C)(C)CC=C1 | -0.694% (inactive) | –
CCCCCCC(O)CCCCCCCCCCC(=O)O (stereo not given) | – | inactive
C#CC(C)(CC)OC(=O)c1ccccc1C(=O)O (stereo not given) | -0.27% [at 35.5 µM] (inactive) | –
Cc1cc(C2(c3cc(C)c(O)cc3C)OS(=O)(=O)c3ccccc32)c(C)cc1O | – | inactive
C[N+]1([O-])CCOCC1 | -0.121% (inactive) | –
CC(C)CCOC(=O)c1ccc(N(C)C)cc1 | -0.122% [at 35.5 µM] (inactive) | –
CCc1ccc(C(c2ccc(CC)cc2)C(Cl)Cl)cc1 | 4.04% (inactive) | –
O=C(Oc1ccccc1)c1ccccc1O | – | inactive
CC(=O)CC(=O)Nc1ccc2[nH]c(=O)[nH]c2c1 | -0.242% (inactive) | –
CC(=O)OCC1=C(C(=O)O)N2C(=O)[C@@H](NC(=O)Cc3cccs3)[C@H]2SC1 | -1.11% [at 35.5 µM] (inactive) | –
O=C(Cl)c1cccc(C(=O)Cl)c1 | – | inactive
OCCN1CCNCC1 | -0.0458% (inactive) | –
CC1COC(=O)O1 (stereo not given) | – | inactive
NCCO | – | inactive
O=C(O)CP(=O)(O)O | -1.78% [at 35.5 µM] (inactive) | –
Cc1cc(C(C)(C)C)c(O)c(C(C)(C)C)c1 | – | inactive
COC(c1ccccc1)(c1ccccc1)[C@H](Oc1nc(C)cc(C)n1)C(=O)O | -1.84% [at 35.5 µM] (inactive) | –
C=CS(=O)(=O)O | -2.36% (inactive) | –
CCCC(=O)c1ccccc1 | -0.639% (inactive) | –
O=C(O)CCc1ccccc1 | 0.656% (inactive) | –
